In PubChem BioAssay (EPA / NIEHS):
Inconclusive results are not listed. Some compounds were tested as several samples or in several runs, with calls that do not always agree. Active and inactive are the calls of the source. Rule for the calls, unless noted: active = hit-call score of the fitted dose curve at least 0.9, where 1 is the maximum; inconclusive = response in the unintended direction; inactive = score below 0.9.

Legend:
[1] = target: Estrogen receptor (Homo sapiens) (UniProt P03372); test: OT_ERa_GFPERaERE_0120: Odyssey Thera (OT) 2-hour HeLa Transcription Induction Assay for Estrogen Receptor (AID 2283382)
How it was run: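 HeLa cells were dosed for 2 h, then GFP reporter induction was quantified by fluorescence microscopy with high-content image analysis. Gain of signal fitted against DMSO baseline.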

[2] = target: Retinoic acid receptor RXR-alpha (Homo sapiens) (UniProt P19793); test: OT_NURR1_NURR1RXRa_0480: Odyssey Thera (OT) 8-hour HEK293T Protein Complementation Assay for Nurr1/retinoid X receptor (RXR) (AID 2283385)
How it was run: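 HEK293T cells expressing Nurr1 and RXRα fused to reporter fragments (protein-fragment complementation); fluorescence measured 8 h after dosing. Gain of signal fitted relative to DMSO.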

[3] = target: Retinoic acid receptor RXR-alpha (Homo sapiens) (UniProt P19793); test: OT_NURR1_NURR1RXRa_1440: Odyssey Thera (OT) 24-hour HEK293T Protein Complementation Assay for Nurr1/retinoid X receptor (RXR) (AID 2283386)
How it was run: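 HEK293T protein-fragment complementation of Nurr1 and RXRα fused to reporter fragments; compounds 24 h. Fluorescence gain from reconstituted reporter fitted versus DMSO.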

[4] = target: Peroxisome proliferator-activated receptor gamma (Homo sapiens) (UniProt P37231); test: OT_PPARg_PPARgSRC1_0480: Odyssey Thera (OT) 8-hour Protein-Complementation Assay for Peroxisome Proliferator-activated Receptor Gamma / SRC-1 Co-activator (AID 2283387);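 note: nuclear to cytoplasmic split Venus YFP fluorescence ratio reporting PPARg SRC-1 interaction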
How it was run: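 Protein-fragment complementation in HEK293T: Venus YFP halves (residues 1-158, 159-239, mutated to IFP1/IFP2) fused to PPARg/SRC-1. 8 h exposure; N/C ratio at 488 nm; DMSO negative control.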

[5] = target: Peroxisome proliferator-activated receptor gamma (Homo sapiens) (UniProt P37231); test: OT_PPARg_PPARgSRC1_1440: Odyssey Thera (OT) 24-hour Protein-Complementation Assay for Peroxisome Proliferator-activated Receptor Gamma/ SRC-1 Co-activator (AID 2283388);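 note: nuclear to cytoplasmic ratio of reconstituted Venus YFP fluorescence in fixed imaged cells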
How it was run: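 Readout is the 488 nm N/C fluorescence ratio from fixed, Draq5-stained HEK293T cells after 24 h compound exposure. Cells carried transiently transfected PPARg and SRC-1 fused to Venus fragments, transfected 48 h before treatment.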

[6] = read-out: Tumor necrosis factor receptor superfamily member 6 (Homo sapiens) (UniProt P25445); test: LTEA_HepaRG_FAS: Life Technologies and Expression Analysis (LTEA) Assay for Fas cell surface death receptor (FAS) using HepaRG (AID 2283447; active = hit-call score of the fitted dose curve at least 0.9, where 1 is the maximum; inactive = score below 0.9); details: mRNA level, 48 h; actives raise or lower the signal
How it was run: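 Differentiated human HepaRG cells, pre-cultured 48 h, were exposed in duplicate for 48 h to 8-point half-log concentrations (top 100 uM, 0.5% DMSO) in serum-free induction medium; FAS mRNA measured by qRT-PCR, normalized to ACTB/GAPDH/POLR2A, bidirectional fit versus DMSO.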

[7] = read-out: Fatty acid synthase (Homo sapiens) (UniProt P49327); test: LTEA_HepaRG_FASN: Life Technologies and Expression Analysis (LTEA) Assay for Fatty Acid Synthase (FASN) using HepaRG (AID 2283448; active = hit-call score of the fitted dose curve at least 0.9, where 1 is the maximum; inactive = score below 0.9); details: mRNA level, 48 h; actives raise or lower the signal
How it was run: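 Differentiated HepaRG cells in serum-free induction medium exposed 48 h in duplicate to eight half-log concentrations, top 100 uM, 0.5% DMSO. FASN mRNA by qRT-PCR normalised to ACTB, GAPDH, POLR2A; bidirectional fit versus DMSO.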

[8] = read-out: Cyclin D2 (CCND2), CCND2 (gene 894); test: LTEA_HepaRG_CCND2: Life Technologies and Expression Analysis (LTEA) Assay for Cyclin D2 (CCND2) using HepaRG (AID 2283449; active = hit-call score of the fitted dose curve at least 0.9, where 1 is the maximum; inactive = score below 0.9;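 note: CCND2 transcript measured by TaqMan qRT-PCR and normalised to three housekeeping genes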); details: mRNA level, 48 h; actives raise or lower the signal
How it was run: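 Differentiated human HepaRG cells were exposed for 48 h in serum-free induction medium to eight half-log concentrations topping at 100 uM (0.5% DMSO vehicle). CCND2 mRNA was quantified by TaqMan qRT-PCR, normalised to ACTB, GAPDH and POLR2A, and fitted bidirectionally against DMSO.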

[9] = read-out: Cyclin Dependent Kinase Inhibitor 1A (CDKN1A), CDKN1A (gene 1026); test: LTEA_HepaRG_CDKN1A: Life Technologies and Expression Analysis (LTEA) Assay for Cyclin Dependent Kinase Inhibitor 1A (CDKN1A) using HepaRG (AID 2283450; active = hit-call score of the fitted dose curve at least 0.9, where 1 is the maximum; inactive = score below 0.9); details: mRNA level, 48 h; actives raise or lower the signal
How it was run: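 Expression quantified by Fluidigm qRT-PCR with ACTB, GAPDH and POLR2A normalization, fitted bidirectionally against 0.5% DMSO. Cells: HepaRG, plated 48 h then treated 48 h in serum-free induction medium, top concentration 100 uM with half-log dilutions.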

[10] = CEETOX_H295R_11DCORT: CeeTox H295R High-throughput Steroidogenesis Assay for 11-Deoxycortisol (11DCORT) (AID 2283432; active = hit-call score of the fitted dose curve at least 0.9, where 1 is the maximum; inactive = score below 0.9;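 for AC50: 11-deoxycortisol secreted into the medium measured by LC-MS/MS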); details: actives raise or lower the signal
How it was run: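 Adrenal carcinoma line H295R, run per OECD 456 with minor changes, was forskolin-stimulated (10 uM, 48 h) before a 48 h chemical exposure at 0.1% DMSO. Secreted 11-deoxycortisol was quantified by HPLC-MS/MS.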

[11] = CEETOX_H295R_OHPREG: CeeTox H295R High-throughput Steroidogenesis Assay for OH-Pregnenolone (OHPREG) (AID 2283434; active = hit-call score of the fitted dose curve at least 0.9, where 1 is the maximum; inactive = score below 0.9); details: actives raise or lower the signal
How it was run: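 Human adrenal H295R cells were prestimulated 48 h with 10 uM forskolin, then exposed 48 h to chemical in 0.1% DMSO. Medium 17alpha-hydroxypregnenolone was quantified by HPLC-MS/MS after MTBE extraction; bidirectional fitting versus DMSO baseline.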

[12] = CEETOX_H295R_OHPROG: CeeTox H295R High-throughput Steroidogenesis Assay for OH-Progesterone (OHPROG) (AID 2283435; active = hit-call score of the fitted dose curve at least 0.9, where 1 is the maximum; inactive = score below 0.9); details: actives raise or lower the signal
How it was run: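 H295R adrenal cells prestimulated 48 h with 10 uM forskolin, then exposed 48 h to chemical (0.1% DMSO final). 17alpha-hydroxyprogesterone in medium quantified by HPLC-MS/MS; bidirectional fit versus DMSO, with MTT viability measured in the same wells.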

[13] = CEETOX_H295R_CORTIC: CeeTox H295R High-throughput Steroidogenesis Assay for Corticosterone (CORTIC) (AID 2283437; active = hit-call score of the fitted dose curve at least 0.9, where 1 is the maximum; inactive = score below 0.9;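 note: corticosterone secreted into medium quantified by mass spectrometry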); details: actives raise or lower the signal
How it was run: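 H295R cells were prestimulated 48 h with 10 uM forskolin, then exposed 48 h to test chemical in 0.1% DMSO. Medium corticosterone was MTBE-extracted and quantified by HPLC-MS/MS; bidirectional fit versus DMSO baseline.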

[14] = CEETOX_H295R_CORTISOL: CeeTox H295R High-throughput Steroidogenesis Assay for Cortisol (AID 2283438; active = hit-call score of the fitted dose curve at least 0.9, where 1 is the maximum; inactive = score below 0.9;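 note: cortisol secreted into medium quantified by LC-MS/MS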); details: actives raise or lower the signal
How it was run: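 Forskolin-primed H295R cells (10 uM, 48 h) treated 48 h with test chemical in 0.1% DMSO. Cortisol in medium quantified by MTBE extraction and HPLC-MS/MS; bidirectional fit vs DMSO, MTT viability in same wells.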

[15] = CEETOX_H295R_DOC: CeeTox H295R High-throughput Steroidogenesis Assay for DOC (AID 2283439; active = hit-call score of the fitted dose curve at least 0.9, where 1 is the maximum; inactive = score below 0.9); details: actives raise or lower the signal
How it was run: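 H295R cells prestimulated 48 h with 10 uM forskolin, then exposed 48 h to test chemical (0.1% DMSO final). Medium 11-deoxycorticosterone measured by HPLC-MS/MS after MTBE extraction; bidirectional fit vs DMSO, viability checked by MTT in same wells.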

[16] = CEETOX_H295R_ESTRADIOL: CeeTox H295R High-throughput Steroidogenesis Assay for Estradiol (AID 2283440; active = hit-call score of the fitted dose curve at least 0.9, where 1 is the maximum; inactive = score below 0.9;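 note: estradiol secreted into medium quantified by LC-MS/MS after dansyl derivatisation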); details: actives raise or lower the signal
How it was run: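 Estradiol in spent medium measured by LC-MS/MS after dansyl chloride derivatisation. Forskolin-primed (10 uM, 48 h) human adrenal H295R cells received test chemical 48 h at 0.1% DMSO; concentrations lowered until MTT viability >/=70%.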

[17] = CEETOX_H295R_ESTRONE: CeeTox H295R High-throughput Steroidogenesis Assay for Estrone (AID 2283441; active = hit-call score of the fitted dose curve at least 0.9, where 1 is the maximum; inactive = score below 0.9;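 note: estrone secreted into medium measured by LC-MS/MS after dansyl derivatization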); details: actives raise or lower the signal
How it was run: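 H295R cells prestimulated 48 h with 10 uM forskolin, then exposed 48 h to chemicals in 0.1% DMSO final; estrone in medium extracted with MTBE, dansyl-derivatized, quantified by HPLC-MS/MS; bidirectional fitting versus DMSO, viability by MTT.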

[18] = CEETOX_H295R_PROG: CeeTox H295R High-throughput Steroidogenesis Assay for Progesterone (PROG) (AID 2283442; active = hit-call score of the fitted dose curve at least 0.9, where 1 is the maximum; inactive = score below 0.9;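 for AC50: human H295R adrenal cells primed with 10 µM forskolin before dosing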); details: actives raise or lower the signal
How it was run: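 Progesterone secreted by human H295R cells was measured by LC-MS/MS following 48 h chemical exposure at 0.1% DMSO, preceded by 48 h forskolin (10 uM) stimulation. Same-well MTT viability; cytotoxic concentrations diluted 10- or 100-fold and retested.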

[19] = target: Bile acid receptor (Homo sapiens) (UniProt Q96RI1); test: OT_FXR_FXRSRC1_0480: Odyssey Thera (OT) 8-hour HEK293T Protein-Complementation Assay for Farnesoid X receptor/SRC-1 Co-activator (AID 2283383)
How it was run: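 HEK293T protein-fragment complementation assay: FXR and SRC-1 coactivator are fused to reporter fragments, and their interaction restores a fluorescent reporter. Readout was taken 8 h after dosing, with gain of signal fit relative to DMSO.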

Measured: AC50

Sequence of Peroxisome proliferator-activated receptor gamma (Homo sapiens) (P37231 whole entry, looked up, the tested form may be a part): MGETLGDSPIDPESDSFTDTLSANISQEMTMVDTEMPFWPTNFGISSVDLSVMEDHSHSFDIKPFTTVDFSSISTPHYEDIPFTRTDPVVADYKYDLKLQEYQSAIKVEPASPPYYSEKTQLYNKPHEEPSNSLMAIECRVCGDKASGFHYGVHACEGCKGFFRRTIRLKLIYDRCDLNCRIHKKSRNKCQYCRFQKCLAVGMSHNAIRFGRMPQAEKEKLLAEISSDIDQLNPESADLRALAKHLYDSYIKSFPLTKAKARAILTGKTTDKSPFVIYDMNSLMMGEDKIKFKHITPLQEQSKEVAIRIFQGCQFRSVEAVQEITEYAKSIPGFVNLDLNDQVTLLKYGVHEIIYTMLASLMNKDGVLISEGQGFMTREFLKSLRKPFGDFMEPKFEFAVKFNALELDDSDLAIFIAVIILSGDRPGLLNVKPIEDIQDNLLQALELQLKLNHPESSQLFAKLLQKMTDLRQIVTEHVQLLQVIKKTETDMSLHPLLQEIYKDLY
Sequence of Retinoic acid receptor RXR-alpha (Homo sapiens) (P19793 whole entry, looked up, the tested form may be a part): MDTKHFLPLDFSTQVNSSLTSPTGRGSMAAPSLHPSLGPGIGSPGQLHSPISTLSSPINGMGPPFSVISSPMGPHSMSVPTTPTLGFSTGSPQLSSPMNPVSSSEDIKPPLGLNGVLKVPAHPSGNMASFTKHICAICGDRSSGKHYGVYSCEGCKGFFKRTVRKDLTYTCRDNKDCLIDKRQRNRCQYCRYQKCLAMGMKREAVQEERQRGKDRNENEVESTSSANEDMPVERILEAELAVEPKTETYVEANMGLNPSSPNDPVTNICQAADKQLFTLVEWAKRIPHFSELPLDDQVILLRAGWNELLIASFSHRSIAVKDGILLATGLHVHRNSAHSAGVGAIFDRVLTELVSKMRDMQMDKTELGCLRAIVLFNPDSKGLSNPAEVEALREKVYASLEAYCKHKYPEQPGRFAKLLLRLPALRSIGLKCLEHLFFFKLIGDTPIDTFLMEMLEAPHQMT
Sequence of Fatty acid synthase (Homo sapiens) (P49327 whole entry, looked up): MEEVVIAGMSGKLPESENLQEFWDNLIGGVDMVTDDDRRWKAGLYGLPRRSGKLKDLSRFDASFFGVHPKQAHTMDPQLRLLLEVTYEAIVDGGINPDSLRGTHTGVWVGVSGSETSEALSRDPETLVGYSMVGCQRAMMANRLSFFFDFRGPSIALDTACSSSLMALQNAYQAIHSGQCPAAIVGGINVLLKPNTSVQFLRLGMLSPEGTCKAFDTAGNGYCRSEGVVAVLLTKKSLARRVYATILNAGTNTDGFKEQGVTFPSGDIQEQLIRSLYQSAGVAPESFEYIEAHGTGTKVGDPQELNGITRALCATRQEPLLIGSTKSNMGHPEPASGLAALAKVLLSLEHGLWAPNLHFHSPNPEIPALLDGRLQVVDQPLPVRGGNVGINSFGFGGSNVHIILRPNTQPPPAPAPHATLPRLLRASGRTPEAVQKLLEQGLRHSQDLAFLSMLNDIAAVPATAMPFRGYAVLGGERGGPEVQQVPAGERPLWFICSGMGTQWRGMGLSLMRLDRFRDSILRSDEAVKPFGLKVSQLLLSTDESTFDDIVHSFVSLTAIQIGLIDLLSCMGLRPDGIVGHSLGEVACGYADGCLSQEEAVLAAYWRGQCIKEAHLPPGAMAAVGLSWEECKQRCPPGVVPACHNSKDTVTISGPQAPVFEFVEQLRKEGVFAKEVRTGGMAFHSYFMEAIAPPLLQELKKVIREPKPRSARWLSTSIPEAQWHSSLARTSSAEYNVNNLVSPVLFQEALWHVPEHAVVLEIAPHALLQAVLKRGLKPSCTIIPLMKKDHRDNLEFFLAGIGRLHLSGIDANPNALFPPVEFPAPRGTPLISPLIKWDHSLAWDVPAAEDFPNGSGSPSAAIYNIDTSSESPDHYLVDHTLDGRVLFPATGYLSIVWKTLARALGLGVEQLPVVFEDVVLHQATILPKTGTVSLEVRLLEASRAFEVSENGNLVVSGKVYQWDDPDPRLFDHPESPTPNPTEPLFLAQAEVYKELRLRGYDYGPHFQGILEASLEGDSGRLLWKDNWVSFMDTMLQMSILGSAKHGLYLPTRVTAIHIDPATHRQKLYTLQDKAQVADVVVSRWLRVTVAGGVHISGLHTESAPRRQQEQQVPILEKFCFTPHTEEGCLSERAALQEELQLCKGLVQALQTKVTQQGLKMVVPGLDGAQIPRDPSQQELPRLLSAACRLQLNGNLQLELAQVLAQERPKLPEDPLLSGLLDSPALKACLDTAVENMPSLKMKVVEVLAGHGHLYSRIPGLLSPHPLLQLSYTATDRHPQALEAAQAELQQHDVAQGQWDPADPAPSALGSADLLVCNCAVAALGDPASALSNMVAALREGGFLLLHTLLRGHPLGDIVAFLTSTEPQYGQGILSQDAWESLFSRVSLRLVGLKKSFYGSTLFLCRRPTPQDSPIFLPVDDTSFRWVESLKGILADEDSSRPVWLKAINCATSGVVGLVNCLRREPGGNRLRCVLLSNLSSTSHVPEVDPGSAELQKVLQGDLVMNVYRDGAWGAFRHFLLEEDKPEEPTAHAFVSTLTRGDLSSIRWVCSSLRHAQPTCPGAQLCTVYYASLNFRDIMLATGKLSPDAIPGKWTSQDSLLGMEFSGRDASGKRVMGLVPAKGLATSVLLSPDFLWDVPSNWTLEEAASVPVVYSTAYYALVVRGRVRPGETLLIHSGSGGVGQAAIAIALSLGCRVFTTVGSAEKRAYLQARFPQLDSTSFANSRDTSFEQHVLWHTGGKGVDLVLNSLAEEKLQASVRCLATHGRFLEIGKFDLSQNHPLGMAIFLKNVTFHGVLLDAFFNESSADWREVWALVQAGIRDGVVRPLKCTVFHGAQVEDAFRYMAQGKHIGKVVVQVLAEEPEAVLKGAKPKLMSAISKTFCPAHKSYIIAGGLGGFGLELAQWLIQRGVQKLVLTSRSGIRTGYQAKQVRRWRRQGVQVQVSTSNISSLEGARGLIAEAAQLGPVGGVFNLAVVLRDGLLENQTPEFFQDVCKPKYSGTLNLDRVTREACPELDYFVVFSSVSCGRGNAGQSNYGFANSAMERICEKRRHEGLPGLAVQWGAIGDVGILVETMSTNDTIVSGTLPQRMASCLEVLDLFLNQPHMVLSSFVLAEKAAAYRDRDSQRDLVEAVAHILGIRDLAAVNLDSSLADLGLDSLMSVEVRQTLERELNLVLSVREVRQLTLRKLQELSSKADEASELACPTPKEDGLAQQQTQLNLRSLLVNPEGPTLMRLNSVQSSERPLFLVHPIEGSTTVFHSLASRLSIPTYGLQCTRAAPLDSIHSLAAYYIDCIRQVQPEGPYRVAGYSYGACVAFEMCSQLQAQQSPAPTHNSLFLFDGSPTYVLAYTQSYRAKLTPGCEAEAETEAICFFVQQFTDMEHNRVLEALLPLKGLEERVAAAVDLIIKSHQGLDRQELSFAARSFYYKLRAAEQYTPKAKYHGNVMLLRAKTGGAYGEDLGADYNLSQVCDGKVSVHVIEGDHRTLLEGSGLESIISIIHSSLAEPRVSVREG
Sequence of Estrogen receptor (Homo sapiens) (P03372 whole entry, looked up): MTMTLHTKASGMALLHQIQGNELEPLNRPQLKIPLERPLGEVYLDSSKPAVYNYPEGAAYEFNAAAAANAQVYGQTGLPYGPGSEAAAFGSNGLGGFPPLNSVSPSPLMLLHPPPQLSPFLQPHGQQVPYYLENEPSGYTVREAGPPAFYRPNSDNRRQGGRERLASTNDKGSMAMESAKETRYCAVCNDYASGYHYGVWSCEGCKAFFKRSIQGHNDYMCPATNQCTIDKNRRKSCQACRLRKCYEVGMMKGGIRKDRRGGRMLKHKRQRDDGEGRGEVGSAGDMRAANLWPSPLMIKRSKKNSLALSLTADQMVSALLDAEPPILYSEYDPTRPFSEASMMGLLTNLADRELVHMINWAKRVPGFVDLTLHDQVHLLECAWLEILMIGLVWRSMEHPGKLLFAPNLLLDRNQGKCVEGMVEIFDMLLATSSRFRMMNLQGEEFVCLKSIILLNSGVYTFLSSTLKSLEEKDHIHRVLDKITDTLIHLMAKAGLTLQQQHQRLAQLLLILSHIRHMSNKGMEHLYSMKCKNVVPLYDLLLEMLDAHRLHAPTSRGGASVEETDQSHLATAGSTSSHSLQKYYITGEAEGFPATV
Sequence of Bile acid receptor (Homo sapiens) (Q96RI1 whole entry, looked up, the tested form may be a part): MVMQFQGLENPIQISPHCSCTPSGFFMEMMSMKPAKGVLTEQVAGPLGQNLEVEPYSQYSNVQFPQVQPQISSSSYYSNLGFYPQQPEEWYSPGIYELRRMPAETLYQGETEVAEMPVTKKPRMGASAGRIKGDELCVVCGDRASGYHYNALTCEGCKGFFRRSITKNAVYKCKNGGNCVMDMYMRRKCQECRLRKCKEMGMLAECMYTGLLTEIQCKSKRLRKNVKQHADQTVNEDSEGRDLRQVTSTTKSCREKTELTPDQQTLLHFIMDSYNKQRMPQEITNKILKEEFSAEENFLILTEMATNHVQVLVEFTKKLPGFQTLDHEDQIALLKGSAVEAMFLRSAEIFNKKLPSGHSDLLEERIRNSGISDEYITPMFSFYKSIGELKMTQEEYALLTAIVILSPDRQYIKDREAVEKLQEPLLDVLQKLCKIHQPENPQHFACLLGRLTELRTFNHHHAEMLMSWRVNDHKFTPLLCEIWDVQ

COC(=O)c1c(C(F)F)nc(C(F)(F)F)c(C2=NCCS2)c1CC(C)C
inactive: [1] | [2] | [3] | [4] | [5] | [6] | [7] | [8] | [9]

CCOC(=O)C(C)OC(=O)c1cc(Oc2ccc(C(F)(F)F)cc2Cl)ccc1[N+](=O)[O-] (stereo unspecified)
active: [7] 35.1 µM
inactive: [1] | [2] | [3] | [4] | [5] | [10] | [11] | [12] | [13] | [14] | [15] | [16] | [17] | [18] | [6] | [9]

CC(C)N1C(=O)N(c2ccccc2)CSC1=NC(C)(C)C
inactive: [1] | [2] | [3] | [4] | [5] | [6] | [7] | [8]
active: [2] 74.4 µM | [3] 80.8 µM | [9] 85.2 µM

CC1(C)C(C(=O)OC(C#N)c2cccc(Oc3ccccc3)c2)C1(C)C (stereo unspecified)
active: [19] 2.05 µM
inactive: [1] | [2] | [3] | [4] | [5] | [6] | [7] | [8] | [9]

Cc1c(COC(=O)[C@@H]2[C@H](/C=C(\Cl)C(F)(F)F)C2(C)C)cccc1-c1ccccc1
inactive: [1] | [19] | [2] | [3] | [4] | [5] | [11] | [12] | [16] | [17] | [18] | [6] | [7] | [8]

CCNP(=S)(OC)O/C(C)=C/C(=O)OC(C)C (stereo unspecified)
inactive: [1] | [2] | [3] | [4] | [5] | [12] | [14] | [16] | [17] | [6] | [8] | [9]
active: [10] 65.9 µM | [11] 61.8 µM | [13] 50 µM | [15] 50 µM | [18] 50 µM | [7] 36.3 µM

C=CCOC(=O)C(C)(C)OC(=O)c1cc(-n2c(=O)cc(C(F)(F)F)n(C)c2=O)ccc1Cl
inactive: [1] | [2] | [3] | [4] | [5] | [6] | [7] | [8]

Nc1c(Cl)c(Cl)nc(C(=O)O)c1Cl
inactive: [1] | [2] | [3] | [4] | [5] | [6] | [7] | [8] | [9]
